# Sampled rows, rich in hits. Any-hit rate of the full collection: about 1.9%.
# a7 integrin act = integrin-mediated muscular dystrophy alleviation activation; alpha7betagal myoblasts, beta-gal FDG fluorescence, 48 h; Potency, µM (doses to about 38.3 µM), inactives show at the top dose activation, usual class: activators; hit rate 0.064% among 350,000;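 note: potency is the fitted concentration of half-maximal effect; 100% = response of the positive control SU9516; nearly all actives have a fitted effect of over 60% in size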
#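 alpha7betagal+/- myoblasts (passage 13, 250/well) treated 48 h at 37C with compounds at 1:260 dilution of DMSO stock. Lysed, then beta-galactosidase activity read as FDG fluorescence (ex 480/em 540) after 30 min, with pre-read for autofluorescence.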
# ClpP mod = qHTS Assay for Activators of ClpP. ATP-dependent Clp protease proteolytic subunit (Bacillus subtilis (strain 168)), P80244. purified B. subtilis ClpP, FRET peptide cleavage, 20 min. Potency, µM (top dose mostly 57.5 µM), for inactives: at the highest dose activity change, negative = active. hit rate 1.9% among 340,000. AID 651965, 2013; active = well fitted falling curve with a large enough effect; inconclusive = small, poorly fitted or top-dose-only effect; inactive = no such curve, though single readings can be large or run the other way; note: potency is the fitted concentration of half-maximal effect; the source files actives as falling curves though it sought activators and does not explain the sign; nearly all actives have a fitted effect of over 65% in size
# Target sequence (P80244 whole entry, looked up): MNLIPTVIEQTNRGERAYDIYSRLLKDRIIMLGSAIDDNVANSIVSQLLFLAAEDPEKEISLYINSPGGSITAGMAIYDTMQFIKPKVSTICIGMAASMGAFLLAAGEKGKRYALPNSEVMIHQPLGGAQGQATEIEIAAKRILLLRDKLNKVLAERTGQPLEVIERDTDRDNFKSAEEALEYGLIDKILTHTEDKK
#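 ClpP 10 microg/mL final, pH 8 Tris/KCl buffer with BSA, glycerol, Tween-20; compound pinned in; FRET-FV substrate; RT 20 min; Ex320/Em430; ΔFRET vs ADEP 5.8 microM, DMSO, no enzyme.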
# Pin1 inh = inhibitors of human Pin1; Pin1 FP peptide displacement, HiFluor488, 10 min; hit rate 0.009% among 390,000; Q13526; Potency, µM (doses to about 115 µM), without a hit: at the top dose activity, negative = inhibition, usual class: inhibitors; AID 504891; active = well fitted inhibition curve with a large enough effect in the polarisation, with a control signal flat, not every such curve was filed as active; inconclusive = small, poorly fitted or top-dose-only effect, or effect the other way, or a change in a side signal; inactive = no such curve, though single readings can be large or run the other way; the % refers to the polarisation; note: potency is the fitted concentration of half-maximal effect; % is set by controls: 0 for no effect and ±100 for the full control effect
# IL2 activator = IL-2 activation. IL-2 activation reporter assay, cell-based qHTS; stimulated with anti-CD3/CD4/CD28 beads; in transgenic mouse T cells. activation, % (series mostly up to about 46 µM). hit rate 0.065% among 360,000; in the data active = activation above about 50%; inconclusive = mostly about 30% to 49%; note: 0% is about no effect
#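 Unstimulated transgenic mouse T cells preincubated 60 min with compound, then stimulated with anti-CD3/anti-CD4-coated beads plus anti-CD28 for 18 h at 37 degrees C. IL-2 response read as EGFP and DsRed fluorescence by plate cytometry.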
# PKM2 activator = activators of human pyruvate kinase M2 | P14618 | purified PKM2, Kinase-Glo ATP luminescence, activation; response scale: 0% is enzyme alone, no compound | Potency, µM (top dose mostly 57.5 µM), without a hit: at the top dose activation, usual class: activators | hit rate 0.34% among 260,000; note: potency is the fitted concentration of half-maximal effect; % is set by controls: 0 for no effect and ±100 for the full control effect; nearly all actives have a fitted effect of over 55% in size
# Target sequence (P14618 whole entry, looked up): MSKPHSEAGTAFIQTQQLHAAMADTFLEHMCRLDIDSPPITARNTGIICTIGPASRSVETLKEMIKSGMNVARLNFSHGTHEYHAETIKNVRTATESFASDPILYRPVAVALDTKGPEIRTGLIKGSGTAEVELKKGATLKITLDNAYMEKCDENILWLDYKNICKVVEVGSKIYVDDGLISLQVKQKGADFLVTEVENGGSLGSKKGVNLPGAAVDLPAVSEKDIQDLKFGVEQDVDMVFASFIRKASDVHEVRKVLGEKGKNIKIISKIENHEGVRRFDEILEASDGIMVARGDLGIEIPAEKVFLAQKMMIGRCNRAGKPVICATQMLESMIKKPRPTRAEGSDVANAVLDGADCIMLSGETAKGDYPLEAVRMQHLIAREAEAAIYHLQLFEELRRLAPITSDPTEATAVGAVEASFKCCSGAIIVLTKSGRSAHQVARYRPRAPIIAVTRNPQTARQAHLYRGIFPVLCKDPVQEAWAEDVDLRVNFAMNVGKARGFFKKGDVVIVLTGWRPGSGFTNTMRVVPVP
#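 Kinase-Glo luminescence reports ATP generated from ADP (0.1 mM) and PEP (0.5 mM) by purified hPK-M2 after 1 h at room temperature, pH 7.2 imidazole buffer; intermediate enzyme activity allows detecting inhibitors and activators.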
# USP2a inh = blocks human ubiquitin-specific protease USP2a; USP2 core, Ub-CHOP2 coupled fluorogenic reporter, 485/531; hit rate 0.01% among 330,000; O75604; Potency, µM (titrated, usually from 38.3 µM), for inactives: at the highest dose activity change, negative = inhibition, actives largely listed as inhibitors; AID 463254;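 note: potency is the fitted concentration of half-maximal effect; plate controls were DMSO wells for no effect and full inhibition by NEM control for full effect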
#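 Deubiquitinase activity read as fluorescence (485/531 nm) after Ub-CHOP2 cleavage activates the enterokinase reporter on its substrate; USP2 core 10nM, Ub-CHOP2 and substrate 25nM each, 30min compound preincubation then 60min RT; data normalized to NEM, curves fitted.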
# Starred values were filed as active, the others as inactive; ? = inconclusive; · = no result given; [ ] = dose if it differs, or a comment. Unless noted, calls come from the whole dose curve; as a rule, active = well fitted curve in the direction sought with a large enough effect; inconclusive = small, poorly fitted or top-dose-only effect, or another doubt; inactive = no such curve, though single readings can be large; an effect the other way counts as inactive or inconclusive.
SMILES,a7 integrin act,ClpP mod,Pin1 inh,IL2 activator,PKM2 activator,USP2a inh
O=C1OCC(c2ccccc2)=C1c1ccccc1,-97%,35µM*,1%,-2,-1%,1%
Cc1cc(=O)oc2cc(OC(C)C(=O)NC3CCCC3)ccc12 (stereo unspecified),14%,·,4%,1,·,1%
Cc1ccc(CNC(=O)Nc2cccs2)cc1,-10%,-1%,17%,0,25µM*,1%
Cc1ccc(C(=O)NNC(=O)Cn2ccc(C(F)(F)F)n2)o1,-13%,25µM*,-13%,1,·,0%
O=C(OCc1ccccc1)c1cccc(-c2nnc(-c3ccccc3)o2)c1,9%,35µM*,-7%,1,-1%,-2%
CCC(NC(=O)Nc1cc(Cl)ccc1OC)c1c(-n2cccc2)sc2c1CCN(C)C2 (stereo unspecified),·,-5%,?,·,·,·
CCSc1n[nH]c2nc3c(c(=O)n12)C1(CCCC1)Cc1ccccc1-3,5%,14µM*,-3%,1,1%,1%
CCc1nc(SCC(=O)Nc2ccc(OC)cc2[N+](=O)[O-])n[nH]1,-19%,-2%,-8%,2,25µM*,3%
Cc1cc(C(=O)Nc2cccc3ccccc23)c(C)o1,7.9µM*,·,1%,0,·,2%
N#Cc1nc(Nc2cc(F)cc(F)c2)c2ncn(CCCO)c2n1,·,·,36%,·,·,·
O=C(c1ccccc1)N1CCCN(c2nccc(C(F)(F)F)n2)CC1,1%,·,0%,0,-39%,4%
CCOc1cc2[nH]c(=O)n(CCCCC(=O)N3CCCCCC3)c(=O)c2cc1OCC,-25%,13µM*,-10%,3,2%,1%
COc1cc(N(C)C)c(OC)cc1/C=C1\Cc2ccccc2C1=O,·,-5%,·,·,·,·
CCn1c(C(=O)NCc2cc(Br)ccc2OC)cc2oc3ccccc3c21,·,4%,21%,·,·,·
Cc1ccc(S(=O)(=O)NC(CC(=O)NC2CCCC2)c2ccco2)cc1 (stereo unspecified),-11%,28µM*,1%,2,4%,4%
Cc1ccnc(NC(=O)c2cc(S(=O)(=O)N3CCCCC3)ccc2Cl)c1,-18%,22µM*,4%,-3,-3%,-3%
COc1cccc(Oc2coc3c(CN4CCOCC4)c(O)ccc3c2=O)c1,-1%,20µM*,-5%,0,-3%,-2%
COc1ccc(-c2cc3ccccc3n2CC(O)CN2CCOCC2)cc1 (stereo unspecified),-16%,8.9µM*,1%,-2,-1%,-8%
O=S(=O)(c1ccccc1F)N1CCN(c2nc3ccccc3s2)CC1,?,·,2%,-1,-8%,0%
Clc1ccc(C2=C3CCCCn4c(-c5ccccc5)c[n+](c43)C2)cc1,-18%,10µM*,25%,2,-1%,-25%
CN(C)c1ccc(Cn2ccc3ccccc32)cc1,·,-11%,·,·,·,·
COc1cccc(C2c3c(ncn(-c4cccc(Cl)c4)c3=N)Oc3ccc4ccccc4c32)c1 (stereo unspecified),·,·,40%,·,·,·
CC(=O)N1c2ccc(S(=O)(=O)Nc3ccc(C)c(C)c3)cc2CC1C (stereo unspecified),·,·,9%,·,·,·
CC(=O)NC(Cc1ccc(F)cc1)C(=O)NC1CCN(C(=O)Nc2ccc(F)cc2)CC1 (stereo unspecified),1%,·,-2%,-1,-2%,0%
Cc1cc(C)c2c(n1)sc1c(O)cc(=O)[nH]c12,14%,32µM*,·,-3,-6%,2%
SMILES,a7 integrin act,ClpP mod,Pin1 inh,IL2 activator,PKM2 activator,USP2a inh
CC(OC(=O)CCN=C1NS(=O)(=O)c2ccccc21)C(=O)NCc1ccccc1 (stereo unspecified),-5%,1%,-5%,-4,·,-1%
CCOC(=O)c1ccccc1NC(=O)c1cc2sccc2n1C,0%,28µM*,2%,3,-3%,0%
c1ccc(-c2nc(-c3ccccn3)no2)cc1,1%,-1%,-5%,0,-49%,0%
Cc1nc(SCC(=O)NCc2ccco2)[nH]c(=O)c1C,15%,-1%,-14%,-1,2%,4%
Cc1ccc(-n2c(SCC(N)=O)nnc2-c2ccc(S(=O)(=O)N3CCCCC3)cc2)c(C)c1,0%[7.66 µM],25µM*,-5%,-2,9%,-2%
O=S(=O)(Nc1nccs1)c1ccc(NS(=O)(=O)c2cccs2)cc1,5%,0%,9%,-1,4.5µM*,0%
Cc1[nH]c2ccccc2c1C(=O)C(C)Sc1nc2ccccc2c(=O)n1Cc1cccnc1 (stereo unspecified),·,-2%,·,·,·,·
Brc1c(CSc2nncn2-c2ccccc2)nc2sccn12,5%,-1%,0%,1,-17%,-5%
COc1ccc(CCNC(=O)Cn2c(-c3cccs3)cc3cc(F)ccc32)cc1OC,·,4%,3%,·,·,·
Cc1cc2ccccc2c[n+]1C1CCCCC1,·,4%,·,·,·,·
C=C(C)[C@@H]1C2=CC(C(=O)OC)=C(C[C@@H](C(=C)C)[C@H]3O[C@H]3C3=C[C@H]1OC3=O)O2,·,-4%,?,·,·,·
CC(C)CNC(=O)[C@H]1N2C(=O)c3ccccc3C2SC1(C)C (stereo partly specified),14%,28µM*,1%,-4,·,0%
Cc1ccn2c(Nc3ccccc3)c(-c3c[nH]c4ccccc34)nc2c1,·,4%,?,·,·,·
O=C1CSC(c2cn(-c3ccccc3)nc2-c2cc3ccccc3oc2=O)N1Cc1ccco1 (stereo unspecified),-11%,32µM*,44%,-2,5%,1%
Cc1cc(NC(=O)c2ccccc2Cl)n(C(C)(C)C)n1,?,16µM*,2%,-4,1%,7%
CC[N+]1(CC(=O)c2ccc(I)cc2)CCCCC1,·,-2%,·,·,·,·
CCOc1ccc(-c2nc(CSCC(=O)N3CCN(C(=O)c4ccco4)CC3)c(C)o2)cc1,12%,-11%,-1%,-1,12%,4%
COc1ccc(-c2c(C)oc3c(CN4CCN(CCO)CC4)c(O)ccc3c2=O)cc1OC,0%,22µM*,-13%,0,4%,-1%
COc1cc2ncnc(N3CCN(C(=O)Nc4ccc(Oc5ccccc5)cc4)CC3)c2cc1OC,·,-4%,·,·,·,·
COc1cc(OC)c2c(-c3cccc(-c4ccc(NC(C)=O)cc4)c3)cc(=O)oc2c1,-24%,?,5%,0,·,-13%
OC(CNCC1CCCO1)Cn1c2ccc(Cl)cc2c2cc(Cl)ccc21 (stereo unspecified),-63%,-5%,-7%,-3,0%,-5%
O=C(Nc1ccc(Br)cn1)c1cccc2ccccc12,-4%,25µM*,-7%,-1,·,·

# High-throughput results (PubChem BioAssay)
